NALP1 yeast inh: inhibitors of NALP1 inflammasome in yeast. S. cerevisiae NALP1/ASC/caspase-1 growth, X-gal OD620, 72 h. inhibition, % at 10 µM. actives 0.61% (n = 280,000). AID 2071; in the data active = inhibition mostly above about 24%, no sharp cut-off; inactive = mostly below about 32%
NLRP3 yeast inh: inhibitors of NALP3 inflammasome in yeast; Yeast reconstituted NLRP3/ASC/caspase-1, beta-gal luminescence, 24 h; inhibition, % at 10 µM; actives 0.39% (n = 330,000);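 active = inhibition of 50% or more; inactive = inhibition below 50%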;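 note: plate controls were induced DMSO wells for no effect and uninduced yeast grown without galactose for full effect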
PERK inhibitor: blocks human PERK kinase. Q9NZJ5. CHO PERK-DD fusion, SEAP luminescence translation reporter. inhibition, % at 5.6 µM. actives 0.17% (n = 220,000). AID 1416;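 active = inhibition above the mean inhibition of all tested compounds plus 3 SD, set separately per screening campaign, cut at about 2.9% in these data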;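 note: PERK kinase domain activated by AP20187 dimerizer at 100 nM; 0% = DMSO with dimerizer and 100% = rapamycin at 8.4 µM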
Rce1 inh: blocks yeast Ras-converting enzyme | Q03530 | yeast membranes, quenched prenylated peptide cleavage fluorescence | calls only | actives 0.27% (n = 290,000) | AID 2563;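 active = fall in fluorescence gain of 50% or more versus controls, with final raw signal at or below 3038400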;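 note: plate controls were neutral control wells for no effect and wells lacking membranes for full effect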
Target sequence (Q03530 whole entry, looked up): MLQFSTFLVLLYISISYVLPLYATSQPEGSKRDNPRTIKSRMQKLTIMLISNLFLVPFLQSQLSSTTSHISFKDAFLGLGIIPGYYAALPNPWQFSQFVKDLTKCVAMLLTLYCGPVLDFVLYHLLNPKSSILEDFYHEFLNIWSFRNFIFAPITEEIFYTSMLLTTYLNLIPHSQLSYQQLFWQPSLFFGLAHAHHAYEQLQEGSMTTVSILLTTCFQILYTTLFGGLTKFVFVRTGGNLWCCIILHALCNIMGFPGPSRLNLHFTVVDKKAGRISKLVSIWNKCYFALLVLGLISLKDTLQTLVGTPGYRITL
V-ATPase pH: regulators of yeast V-ATPase proton transport; response, % at 10 µM; actives 0.37% (n = 350,000); S. cerevisiae, pHLuorin cytosolic pH fluorescence; in the data active = response mostly above about 7.3%, no sharp cut-off; inactive = mostly below about 5.4%; note: actives read high
CR mimetic SO: yeast age-related superoxide inhibition as caloric restriction mimetic. S. cerevisiae aged cells, superoxide DHE fluorescence; stronger effect = lower value. actives 0.18% (n = 330,000). superoxide response (% of plate mean), % at 10 µM. AID 2690;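 active = superoxide response under a set limit, about three screen SD below normal, cut at about 65% in these data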;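 note: yeast aged for seven days with compound at 30 °C before DHE staining; 100% = average MFI of all compound-treated wells on the plate with controls excluded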
CR mimetic CP: confirmation of caloric restriction mimetics inhibiting yeast age-related superoxide. shares compounds with CR mimetic SO. S. cerevisiae aging, superoxide DHE fluorescence; stronger effect = lower value. superoxide response (% of plate), % at 10 µM. actives 1% (n = 850). AID 434994;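 active = superoxide signal below 65% of the plate average of sample wells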;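 note: cells aged with compound for 7 days at 30 degrees C before staining; 100% equals mean DHE fluorescence of all compound wells on the plate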
DHE fluor count: DHE fluorescence interference, counter-screen artifact | shares compounds with CR mimetic SO | S. cerevisiae BY4741, flow cytometry; stronger effect = lower value | AID 435000 | fluorescence response, % at 10 µM | 850 tested, under 10 active;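 active = fluorescence response below 15%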;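 note: percent of the mean fluorescence averaged over all compound wells on the plate; lower means stronger quenching of DHE signal or ROS scavenging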
The depositor's hits bear a star; i = inactive; . = no result given; + = active, no number. Sampled rows, rich in hits. Any-hit rate of the full collection: about 1.6%.

SMILES | NALP1 yeast inh | NLRP3 yeast inh | PERK inhibitor | Rce1 inh | V-ATPase pH | CR mimetic SO | CR mimetic CP | DHE fluor count
Cc1cccn2c(=O)c3cc(C(=O)NCc4ccco4)c(=N)n(CCc4ccccc4)c3nc12 | . | 7.7 | 0.7 | . | -4.2 | 81.5 | . | .
Cc1cc(-c2nnc(SCC(=O)Nc3ccccc3)n2C)no1 | -5.7 | 7.1 | 1.4 | i | 2.6 | 57.8* | 103.8 | 115.5
O=C1C(c2ccccc2)=[N+]([O-])c2ccccc21 | . | 24.9 | . | i | -0.5 | 57.4* | 80.6 | 94.9
COc1cccc(CNC(=O)COC(=O)c2ccc(-c3ccc(O)cc3)cc2)c1 | . | . | . | . | 0.4 | . | . | .
COCC#Cc1cnc2c(c1)C(=O)N([C@H](C)CO)C[C@H](C)[C@@H](CN(C)S(=O)(=O)c1ccccc1)O2 | . | . | . | . | -2.2 | . | . | .
COc1ccc(CCNC(=O)CNS(=O)(=O)c2ccc(N(C)C)c([N+](=O)[O-])c2)cc1OC | 3.6 | -16.7 | . | i | -1.5 | 65.3* | 100.2 | 98.7
CC(=O)O[C@H]1C[C@@H]2CC[C@@H]3[C@H](CC[C@@]4(C)[C@H]3C[C@H]([N+]3(C)CCCCC3)[C@@H]4OC(C)=O)[C@@]2(C)C[C@@H]1N1CCCCC1 | . | 17.3 | . | i | . | 92.3 | 102.8 | 90.8
Fc1cccc(Nc2c3c(nc4ccccc24)CCC3)c1 | 20.1 | 24.3 | . | i | 0.7 | 94.2 | . | .
COc1ccc(/C(C#N)=C/c2ccccn2)cc1 | 16.7 | 17.1 | 0.8 | i | 2.3 | 58.3* | 122.4 | 108.6
CSc1ncc(Cl)c(C(=O)Nc2ccc(C)c(C)c2)n1 | 8.4 | 6.8 | . | i | 0.7 | 65.3* | 98.9 | 113.8
Cc1nn(-c2ccccc2)c(C)c1C(=O)OCC(=O)Nc1ccccc1Cl | . | . | . | . | -2.3 | . | . | .
O=C(Cn1cc2c(n1)CCCC2)NCCCN1CCN(Cc2ccccc2)CC1 | 0.3 | 12.4 | 0.7 | i | 0.4 | 94.8 | . | .
CCCCCCSc1cc(-c2nc3cnccn3c2NCCCC)ccc1OC | . | 12.0 | . | . | -0.7 | 81.5 | . | .
Cc1ccc(N2CCN(C(=O)c3ccccc3F)CC2)c(C)c1 | 31.8 | -6.7 | 0.8 | i | -1.1 | 92.4 | 99.0 | 103.1
Cc1ccc(/C=N/NC(=O)c2nnn(-c3nonc3N)c2CNc2ccccc2)cc1 | 34.3 | 10.8 | . | i | -0.9 | 64.8* | 122.0 | 106.6
COc1ccc(CNC(=O)CCNC(=O)C2CCN(S(=O)(=O)c3ccc(OC)cc3)CC2)cc1 | . | . | . | . | 1.7 | . | . | .
COc1nc(N(C)C)nc(N(C#N)CCOC(C)=O)n1 | -5.4 | 1.9 | 0.6 | i | -7.7 | 64.1* | 113.1 | 103.6
COc1cc(/C=N/NC2=NS(=O)(=O)c3ccccc32)cc(OC)c1OC | -6.5 | -1.7 | . | i | 0.1 | 94.2 | . | .
COc1cc(NC(=O)CN2CCN(S(=O)(=O)/C=C/c3ccccc3)CC2)cc(OC)c1OC | . | 6.7 | . | . | 2.9 | 93.7 | . | .
CCc1cc(=O)oc2cc(C)cc(OCC(=O)N3CCC(C(=O)O)CC3)c12 | 12.4 | 21.1 | . | i | 1.6 | 75.5 | . | .
CC(C)(C)OC(=O)N1CCc2onc(-c3ccc(N)cc3)c2C1=O | . | . | . | . | 1.6 | . | . | .
COc1ccc(C(=O)OCn2nnc3ccccc3c2=O)cc1OC | 6.8 | 30.1 | -0.3 | i | 5.7 | 117.1 | . | .
c1cc2c(cc1CN1CCN(C3CCCCCC3)CC1)OCO2 | 10.3 | 7.9 | . | i | 5.5 | 43.7* | 95.0 | 92.9
O=C(Nc1ccccn1)C(c1ccccc1)c1ccccc1 | . | . | . | . | -1.4 | . | . | .
O=C(c1ccccc1)N1CCN(c2ccc(Cl)cc2)CC1 | -11.0 | 10.5 | -1.3 | i | -4.2 | 84.8 | 90.3 | 89.8
SMILES | NALP1 yeast inh | NLRP3 yeast inh | PERK inhibitor | Rce1 inh | V-ATPase pH | CR mimetic SO | CR mimetic CP | DHE fluor count
CC(C)(C#N)NC(=O)c1ccco1 | 12.6 | 8.7 | 1.1 | i | -1.1 | 101.0 | . | .
Cc1cc(NC(=O)CNCC(c2ccccc2)N(C)C)c([N+](=O)[O-])cc1C (stereo unspecified) | -20.3 | 14.9 | . | i | -1.9 | 42.9* | 91.1 | 94.1
CN(C)/N=C/C=C1\CC/C(=C\c2ccc(F)c(F)c2)C1=O | . | 14.9 | . | i | -5.4 | 88.3 | . | .
CCN1C(=O)[C@H]2[C@@H](c3ccc(C)cc3)N[C@]3(CCCN(Cc4ccc(F)cc4)C3=O)[C@H]2C1=O | . | . | . | . | -3.1 | . | . | .
C[C@@H]1CN([C@H](C)CO)S(=O)(=O)c2ccc(C#Cc3cccc(F)c3)cc2O[C@@H]1CN(C)C(=O)CN1CCOCC1 | . | . | . | . | 6.7 | . | . | .
OC(CN1CCN(c2ccccn2)CC1)Cn1c2ccc(Cl)cc2c2cc(Cl)ccc21 (stereo unspecified) | -1.7 | 30.8 | -2.3 | i | 4.2 | 114.1 | . | .
NC(=NC(=O)c1ccc(OC(F)(F)F)cc1)c1ccc(C(F)(F)F)cn1 | 4.7 | 6.2 | 1.7 | i | 5.3 | 62.4* | 107.6 | 120.4
CCOC(=O)Cn1c(O)c(N=NC(=O)OC)c2ccccc21 | 5.3 | -5.8 | 2.5 | i | 7.7 | 98.0 | . | .
COc1cc(NC(=O)CN2CCN(c3ccccn3)CC2)cc(OC)c1OC | 3.1 | 3.4 | . | . | 3.8 | 100.2 | 99.5 | 93.5
COc1cc2c(cc1OC)C(=NO)CCCC2 | . | . | . | . | -2.8 | . | . | .
CCOc1ccccc1CNC(=O)C1CCN(S(=O)(=O)N2CCC(C)CC2)CC1 | . | . | . | . | -2.6 | . | . | .
CN(C)S(=O)(=O)c1ccc(C(=O)OCn2nnc3ccccc3c2=O)cc1 | 22.3 | 9.1 | 0.0 | i | -1.8 | 65.2* | 103.2 | 90.7
CCCNC(=O)[C@@H]1CCCN1C(=O)C1CCN(S(=O)(=O)c2ccc(C)cc2)CC1 | 28.0 | -3.1 | . | i | 5.2 | 64.3* | 116.3 | 108.7
Cc1ccc(C(=O)SC2=NCCS2)cc1 | -2.0 | 11.0 | 0.8 | i | -1.9 | 57.8* | 101.5 | 109.8
COc1ccc(C(NC(=O)c2cc(OC)ccc2OC)c2ccccc2)cc1 (stereo unspecified) | 28.9 | 8.5 | . | i | -2.1 | 96.8 | . | .
COC(=O)c1ccccc1NC(=O)CN1CCN(c2ccccn2)CC1 | 2.5 | 25.8 | -0.5 | i | 1.0 | 105.3 | 98.8 | 92.8
CCOc1ccccc1NC(=O)COC(=O)CC(C)(C)CC1=NS(=O)(=O)c2ccccc2N1 | 9.8 | 1.0 | . | i | 6.1 | 58.0* | 105.6 | 109.5
CCc1ccccc1N(CC(=O)OC)S(C)(=O)=O | -2.6 | 2.2 | 1.4 | i | 0.2 | 89.8 | . | .
O=C(N/N=C/c1ccco1)c1[nH]ncc1Br | 8.8 | 1.1 | . | i | 1.4 | 61.2* | 95.9 | 93.5
CN(CC(=O)Nc1cccc(F)c1)C(=O)c1cccc(S(=O)(=O)N2CCN(c3ccc(F)cc3)CC2)c1 | . | . | . | . | 7.9 | . | . | .
CS(=O)(=O)Nc1ccc(C(=O)N2CCN(c3ccccc3)CC2)cc1 | 4.8 | 18.5 | 1.1 | i | 1.2 | 88.3 | 92.4 | 91.1
CCn1c2ccccc2c2cc(NC(C)=O)ccc21 | -3.9 | 30.0 | 0.4 | i | 3.6 | 111.2 | 106.9 | 105.4
COc1cc(/C=C(\C#N)C(=O)NC(C)C)cc(Cl)c1O | -8.1 | 7.8 | 1.6 | i | -2.0 | 95.7 | 106.3 | 91.8
CCSc1ncc(Cl)c(C(=O)Nc2ccccc2)n1 | 19.3 | 11.2 | -0.6 | i | -0.3 | 99.8 | 107.5 | 89.8

From PubChem BioAssay
